High-throughput results deposited in PubChem BioAssay by several laboratories.
Hits are enriched below; roughly 1.2% of the tested compounds scored in any of these assays.
BJeLR viability = kills HRASV12-expressing BJeLR cells. BJeLR (HRASV12) viability, CellTiter-Glo ATP luminescence, 48 h. inhibition, % (concentration not given with the values). AID 1554. 0.17% of 300,000 active; in the data active = inhibition above about 50%
Sa ugtP lethal = growth inhibition of S. aureus ugtP deletion strain | AID 1259309 | 0.54% of 330,000 active | growth inhibition, % (concentration not given with the values) | S. aureus RN4220 ugtP deletion, OD600 growth, 16 h; in the data active = growth inhibition above about 68%;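 also: plate controls were untreated wells for no effect and antibiotic for full effect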
Sa RN4220 lethal = S. aureus RN4220 growth inhibition; inhibition, % (test concentration not listed); OD600, 16 h; 0.33% of 330,000 active; AID 1259311; in the data active = inhibition above about 85%;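 also: plate controls were untreated cells for no effect and reference antibiotic for full effect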
SSB-PriA inh = K. pneumoniae PriA-SSBct interaction inhibition. AlphaScreen SSBct-PriA binding, biotinylated peptide. inhibition, % at 33 µM. 0.6% of 430,000 active. AID 1272365; in the data active = inhibition mostly above about 37%, no sharp cut-off; inactive = mostly below about 20%;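 also: plate controls were negative control peptide for no effect and reference peptide for full effect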
MazEF act = activators of E. coli MazEF toxin-antitoxin RNase. FAM/BHQ RNA-DNA oligo cleavage fluorescence, 5 h. activation, % at 20 µM. 0.32% of 350,000 active. AID 504720; in the data active = activation above about 50%
Target sequence (P0AE70 whole entry, looked up): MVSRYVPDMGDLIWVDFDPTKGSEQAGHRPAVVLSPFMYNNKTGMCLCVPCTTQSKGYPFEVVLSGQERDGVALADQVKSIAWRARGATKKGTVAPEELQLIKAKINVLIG
An asterisk follows results filed as active; · = no result shown; ! = repeats disagree.

SMILES	BJeLR viability	Sa ugtP lethal	Sa RN4220 lethal	SSB-PriA inh	MazEF act
Cc1ccc(OCC(=O)N2C3CCC2CC(S(=O)(=O)c2ccccc2)C3)cc1 (stereo unspecified)	·	·	·	79*	·
CCOC(=O)c1ccc(N2CCCCC2)c(NS(=O)(=O)c2cccc(C(F)(F)F)c2)c1	-9	88*	1	-6	5
CCCN1CCCc2ccccc21	5	8	6	39*	4
Cc1cccc(N2CCN(C(=O)c3ccc(CS(=O)Cc4cccc(Cl)c4)o3)CC2)c1C (stereo unspecified)	24	90*	-1	9	0
COc1ccc(C(=O)/C(C#N)=N/Nc2ccc([N+](=O)[O-])cc2)cc1	32	·	·	·	3
CC(C)c1nccn1S(=O)(=O)c1cccc([N+](=O)[O-])c1	·	2	2	-8	9
Cn1cccc1Cc1nnc(SCC(N)=O)n1CCc1ccccc1	-16	4	-2	6	-1
COc1ccc(CCNC(=O)CSc2ccc(-c3ccccn3)nn2)cc1OC	·	·	·	94*	·
O=S1(=O)N=C(NN=Cc2cccs2)c2ccccc21	·	2	3	55*	·
COc1ccc(/C=C2\COc3ccccc3C2=O)cc1OC	-3	6	24	4	-3
Cc1ccc(C(=O)CC(=O)c2ccc(C)cc2O)cc1	15	-6	2	-3	-2
CCOC(=O)C(CCc1ccccc1)NC1CCc2ccccc2N(CC(=O)O)C1=O (stereo unspecified)	·	-2	2	·	·
O=C(Nc1nnc(-c2ccno2)o1)c1nc2ccccc2s1	·	·	·	-11	·
CCOC(=O)CNC(=S)NN(C)C	-7	3	2	-7	8
COc1ccc(NC(=O)N(C)C[C@H]2Oc3c(NS(=O)(=O)c4ccc(OC)cc4)cccc3C(=O)N([C@H](C)CO)C[C@@H]2C)cc1	·	·	·	16	5
Cn1nc(C(=O)Nc2cc(Cl)ccc2N2CCCC2)c2ccccc2c1=O	·	100*	100*	27	-9
CCCCN1C(=N)N([C@@H](C)CN2CCC[C@H]2CN2C(N)=NC[C@@H]2Cc2ccccc2)C[C@H]1[C@H](C)CC	·	·	·	8	13
CCc1cccc(NC(=S)Nc2cccc3ccccc23)c1	1	12	-4	38*	7
COc1cc2nc(N3CCN(c4cc(C)ccc4C)CC3)nc(N)c2cc1OC	19	-4	17	14	-18
N#Cc1cc(-c2ccc(Cl)cc2)cnc1Sc1ccccc1	3	69	-4	-11	1
O=C(CCc1ccc(-c2ccccc2)o1)Nc1ccccc1[N+](=O)[O-]	·	·	·	84*	·
Cn1c(CNC(=O)c2ccco2)nnc1SCC(=O)Nc1cccc(Br)c1	-2	-2	-3	-1	0
O=C(NCc1cccnc1)Nc1ccc(Br)cc1	2	5	-1	5	3
Cc1ccc(C)c(Nc2ccc3nonc3c2[N+](=O)[O-])c1	2	8	4	15	11
COc1ccc(-c2noc(-c3ccccc3F)n2)cc1	0	13	-2	104*	-28
SMILES	BJeLR viability	Sa ugtP lethal	Sa RN4220 lethal	SSB-PriA inh	MazEF act
O=C(COC(=O)CCS(=O)(=O)c1ccc(Cl)cc1)NCCc1ccc(Cl)cc1Cl	5	-9	6	-9	-2
CCC(NC(=O)c1ccccc1NC(=O)C(C)(C)C)C(=O)N1CC(C)OC(C)C1 (stereo unspecified)	·	12	5	-10	52*
CCCN1CCCc2cc(CCNC(=O)c3ccc(OC)cc3)ccc21	·	·	·	74*	·
CCOC(=O)OC(C)OC(=O)C1N2C(=O)C(NC(=O)C(N)c3ccccc3)C2SC1(C)C (stereo unspecified)	·	100*	101*	·	·
CCC(C(=O)N1CCN(c2ccc(-c3ccncc3)nn2)CC1)c1ccccc1 (stereo unspecified)	·	·	·	3	·
CCCN1CCCc2cc(CCNC(=O)COc3ccc(OC)cc3)ccc21	·	·	·	74*	·
Oc1c(Cl)cc(Cl)cc1C=Nc1nccs1	·	3	24	56*	·
Nc1nc(NCCOCCO)nc(N2CCCCCC2)c1[N+](=O)[O-]	16	94*	86	-15	6
COc1cc(CNc2ccc3[nH]c(=O)[nH]c3c2)ccc1OCc1ccc(F)cc1Cl	1	-1	-1	16	1
COc1ccc2sc(-c3ccccc3OC)c(C#Cc3cncn3C)c2c1	·	76	66	-3	0
CCOC(=O)c1cc(-c2ccc(N)cc2)sc1N	8	-6	-5	50*	20
O=c1[nH]c(=O)n(-c2ccccc2)c(O)c1/C=C/C=Nc1ccccc1	-1	·	·	·	-212
N#Cc1nc(Cc2ccccc2)oc1N1CCN(c2ccccc2)CC1	2	-1	1	45*	3
CC(=O)c1ccc(N2CCN(CC(O)COC(c3ccccc3)c3ccccc3)CC2)cc1 (stereo unspecified)	-1	-11	-6	11	-49
CCn1c(=O)c(C(=O)Nc2nc3ccccc3[nH]2)c(O)c2ccccc21	5	100*	100*	-2	3
Cc1ccc(S(=O)(=O)CCc2nnc(NC(=O)c3cnccn3)s2)cc1	-4	8	-3	5	-5
Oc1cccc2c(-c3nn[nH]n3)ccnc12	·	1	3	54*	6
C(=N\Nc1nncc2ccccc12)/c1ccccn1	56*	·	·	·	2
O=C(Nc1nnc(C2CCCO2)o1)C(c1ccccc1)c1ccccc1 (stereo unspecified)	·	·	·	84*	·
COc1ccccc1NC(=O)c1sc(=S)n(-c2cc(C)ccc2C)c1N	·	·	·	48*	·
CCOc1cc(C(C(=O)NCC2CCCO2)N(C(=O)Cn2nnc3ccccc32)c2ccccc2C)ccc1O (stereo unspecified)	0	-3	5	-6	2
Cc1ccc2c(c1)sc[n+]2Cc1ccccc1	6	99*	21	21	-6
COc1ccnc(CSC(N)=Nc2ccccc2OC)c1	13	6	7	40*	3
c1cnc(SCCOc2cccc3ccccc23)nc1	0	9	9	-74	1
COc1cc(/C=C/[N+](=O)[O-])ccc1O	72*	·	·	-12	-2
COc1ccc(C(C)=NNC(=O)CNC(=O)C=Cc2ccco2)cc1	·	-2	3	·	·
